According to PubChem BioAssay AID504840 (Johns Hopkins Ion Channel Center, 2011):
The whole screen tested about 1,500 compounds, of which about 890 (59%) were called active.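 Rule for the calls: active = inhibition of the choline-evoked signal at any tested dose together with a fitted dose-response curve; inactive = no inhibition at any dose or no curve.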 So high a share suggests a set chosen from earlier hits. The list is a sample of the results. Entries with a potency or affinity are not part of this list.

What follows are molecules tested against High affinity choline transporter 1 (Homo sapiens) (UniProt Q9GZV3) (assay: human choline transporter blockers, potency – cell-based, 5-point CRC, membrane potential dye, dose response (AID 504840)). Details: HEK293-CHT, choline-induced depolarization, CHT with LV-to-AA double alanine mutation; series mostly up to 37 µM.
High affinity choline transporter 1 (Homo sapiens), sequence (Q9GZV3 whole entry, looked up): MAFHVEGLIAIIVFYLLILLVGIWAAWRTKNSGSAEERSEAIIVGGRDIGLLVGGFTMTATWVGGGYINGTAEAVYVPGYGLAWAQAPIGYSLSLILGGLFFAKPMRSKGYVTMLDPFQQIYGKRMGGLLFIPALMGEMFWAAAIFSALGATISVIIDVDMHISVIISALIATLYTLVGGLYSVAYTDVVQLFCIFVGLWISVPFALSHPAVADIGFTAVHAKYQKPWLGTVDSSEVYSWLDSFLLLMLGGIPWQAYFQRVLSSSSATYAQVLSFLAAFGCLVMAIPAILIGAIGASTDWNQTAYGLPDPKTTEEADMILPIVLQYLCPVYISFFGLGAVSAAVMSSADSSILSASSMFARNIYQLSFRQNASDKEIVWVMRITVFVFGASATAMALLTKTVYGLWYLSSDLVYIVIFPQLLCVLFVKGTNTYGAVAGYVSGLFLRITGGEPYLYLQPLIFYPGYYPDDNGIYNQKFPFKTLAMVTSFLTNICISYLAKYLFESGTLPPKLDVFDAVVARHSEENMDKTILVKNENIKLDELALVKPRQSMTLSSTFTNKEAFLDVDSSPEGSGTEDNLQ

outcome, inactive:
COc1ccc(/C(O)=C2/C(=O)C(=O)N(c3ccccn3)C2c2cccc(Cl)c2)cc1 (stereo unspecified)
O=C(NC1CC1)C1=C[C@H](c2csc3ccccc23)C[C@H](OCc2ccc(CO)cc2)O1
O=C(Nc1ccccc1C(=O)NCCCn1ccnc1)c1ccc(Cl)cc1Cl
O=C(Nc1ccc(OCc2ccccc2)cc1)Nc1ccccc1C(=O)NCCCN1CCOCC1
CSc1ccccc1C(=O)NCCS(=O)(=O)N1CCN(c2ccc(F)cc2)CC1
C=CCn1c(SC2CCOC2=O)nc2scc(C3CC3)c2c1=O (stereo unspecified)
COc1ccc(OCC(=O)NC(=S)Nc2ccccc2F)cc1
CN(C)CCOC(=O)Cc1ccc(Cl)cc1
CN(Cc1ccccc1)C(=O)COC(=O)COc1ccc(C#N)cc1
Cc1sc2nc(SCCN(C)C)n(-c3ccccc3)c(=O)c2c1-c1ccc(F)cc1
CCCCOc1cccc(C(=O)NNC(=S)NC2CCCCC2)c1
Oc1ccc(Oc2ncc(Cl)cc2Cl)cc1
O=C(C[n+]1cccc2ccccc21)c1ccc(Cl)cc1
CSCCC(NC(=O)c1ccccc1)C(=O)Nc1ccc(C)cc1 (stereo unspecified)
CC(C)Cc1csc(NC(=O)c2ccc(Br)cc2)c1C(=O)O
CC(C)c1c(C(=O)N/N=C/c2cccc(OCc3ccc(F)cc3)c2)nnn1-c1nonc1N
CCCOP(=O)(c1ccc(N(C)C)cc1)C(O)c1ccc(Br)cc1 (stereo unspecified)
O=C(NNS(=O)(=O)c1ccc([N+](=O)[O-])cc1)c1ccc2ccccc2c1O
CCN1CCN(CC(=O)Nc2ccc(S(=O)(=O)N3C(C)CCCC3C)cc2)CC1 (stereo unspecified)
O=C(CCN1C(=O)/C(=C\c2cccc(Br)c2)SC1=S)NCCCN1CCOCC1
S=c1nc(-c2ccco2)[nH][nH]1
O=C(NC(=S)NNC(=O)[C@H]1C[C@@H]1c1ccccc1)c1cccc(F)c1
Cc1csc2c(N3CCN(C(=S)Nc4ccc(C(F)(F)F)cc4)CC3)ncnc12
CCN1CCN(c2cc(C)c3cc(NC(=S)N4CCC5(CC4)OCCO5)ccc3n2)CC1
CCCN1CCN(C(=S)Nc2ccc3nc(N4CCN(CC)CC4)cc(C)c3c2)CC1
O=c1c2c(C(F)(F)F)cc(C(F)(F)F)nc2[nH]n1-c1ccccc1
CCCCCc1cc(=O)oc2c(C(CCN(CC)CC)c3cc(OC)c(OC)c(OC)c3)c(OC)cc(OC)c12 (stereo unspecified)
CCN(CC)CCCN(C(=O)c1ccc(OC)cc1)c1nc(-c2ccc(OC)cc2)cs1
CSC(SC)=C(C#N)C(=O)c1ccccc1
COc1cccc(C(=O)NN/C(C)=C/C(=O)C(F)(F)C(F)(F)C(F)(F)F)c1
O=C1ON=C(c2ccccc2)/C1=C/c1ccco1
C/C(Cl)=C\Cn1c(O)c(N=O)c2ccccc21
CCc1ccc(S(=O)(=O)c2n[nH]n3c2nc(=O)c2ccccc23)cc1
CC(NS(=O)(=O)OCC(Cl)(Cl)Cl)c1ccc(Br)cc1 (stereo unspecified)
O=S(=O)(c1ccc(F)c(F)c1)N1CCN(CCc2ccccc2)CC1
O=C1CCN(CCc2ccccc2)CCN1CCSc1ccccc1
COc1ccc(S(=O)(=O)N2CCN(CCc3ccccc3)CC2)c(OC)c1
CC(C)(C)Nc1nc(Cl)nc(N(C#N)CN2C(=O)c3ccccc3S2(=O)=O)n1
Cc1ccc(SC(CC(=O)c2ccc(C(C)(C)C)cc2)C(=O)O)cc1 (stereo unspecified)
O=C(NN1C(=O)/C(=C/c2cccc(O)c2)SC1=S)c1ccccc1O
O=C(O)c1ccc(/C=C2\SC(=S)N(NC(=O)c3ccc(Br)cc3)C2=O)cc1
COc1ccc(N(CCCN2C(=O)c3cccc4cccc(c34)C2=O)C(=O)c2ccncc2)cc1
CC1CC(C)(C)N(C(=O)CN2C(=O)c3ccccc3C2=O)c2ccccc21 (stereo unspecified)
Oc1c(Br)cc(/C=N/NC(=S)NCc2ccco2)cc1Br
COc1ccc(OCC(=O)N/N=C/C=C/c2ccccc2)cc1
CCCOc1ccc(C(=O)NNC(=S)NC(=O)c2ccccc2)cc1
COc1ccc(C(=O)NNC(=S)NC(=O)c2ccccc2)cc1
CC(C)(C)N/N=C/c1cc(Cl)cc([N+](=O)[O-])c1O
CCOC(=O)c1ccc2c(c1)[nH]c(=S)n2CC
CCCCn1c(=O)n(Cc2cccc(F)c2)c(=O)c2c1ncn2Cc1ccco1
N#Cc1nc(Cc2cccc3ccccc23)oc1N1CCOCC1
O=C(Cn1ncc2c3ccccc3n(Cc3ccccc3)c2c1=O)NCCCN1CCOCC1
Oc1cccc(-n2nnnc2SCc2ccccc2F)c1
Cc1ccccc1-n1nnnc1Sc1nnnn1-c1ccccc1
C=Cn1cc[n+](CC(=O)c2ccc(Cl)cc2)c1
COc1ccc(Cl)cc1NC(=O)C[n+]1cccc(C)c1
C=Cn1cc[n+](CC(=O)c2ccc(Cl)c(Cl)c2)c1
O=[N+]([O-])c1cc([N+](=O)[O-])c2c(=Nc3ccccc3)n(-c3ccccc3)n(O)c2c1
Cc1ccc(C(=O)CCC(=O)NC2CCCC(C)C2C)cc1 (stereo unspecified)
CCCNC(=O)c1ccc(COc2ccc(C)cc2)o1
CC1CCC(NC(=O)c2ccc(CS(=O)(=O)Cc3ccccc3F)o2)CC1 (stereo unspecified)
Cc1ccccc1OC(C)C(=O)Nc1ccc(S(=O)(=O)Nc2nccs2)cc1 (stereo unspecified)
CCC(Oc1ccc(C)cc1)C(=O)Nc1ccc(S(=O)(=O)Nc2nccs2)cc1 (stereo unspecified)
O=C(Nc1ccccc1OC(F)F)c1cccc(S(=O)(=O)N2CCCC2)c1
CC(NCc1ccc(F)cc1)C(=O)Nc1cc(S(=O)(=O)N2CCCCC2)ccc1Cl (stereo unspecified)
Cc1cc(C)n2nc(SCc3cccc(S(=O)(=O)N(C)C)c3)nc2n1
CCOC(=O)C1CCCN(C(=O)Cc2c(F)cccc2Cl)C1 (stereo unspecified)
CSc1ccc(C(=O)C2CCCN(C(=O)c3nonc3C)C2)cc1 (stereo unspecified)
Cc1ccc(SCC2(O)CCN(C(=O)c3ccc(Cl)cc3)CC2)cc1
O=C(Cc1ccccc1F)c1ccc(O)cc1O
Cc1sc(NC(=O)c2ccco2)nc1-c1ccccc1
O=c1c2ccccc2nc(-c2ccccc2)n1Cc1ccco1
CC1CCCCN1C(=O)c1ccc(C(=O)Nc2ccc(F)cc2)cc1 (stereo unspecified)
O=C(CCc1ccccc1)NNC(=S)NC(=O)c1ccc(Cl)cc1
COc1cccc(N2C(=O)N(c3ccccc3)C3CS(=O)(=O)CC32)c1 (stereo unspecified)
CCCCCn1c(=O)[nH]c2cc(C(=O)NCCCN3CCCCC3CC)ccc2c1=O (stereo unspecified)
CCN(CC)CCCN1C=C2C(=O)C(C)(OC(=O)CCC(=O)OC)C(=O)C=C2C=C1C1CC1 (stereo unspecified)
CC(Oc1ccc2ccccc2c1)C(=O)NNC(=S)NC(=O)c1ccco1 (stereo unspecified)
Cc1ccc(OCC(=O)NNC(=S)NC(=O)C(C)(C)C)c(Br)c1
CCCCCc1cc(=O)oc2c(C(CCN3CCCCC3)c3cc(OC)c(OC)c(OC)c3)c(OC)cc(OC)c12 (stereo unspecified)
COc1cc(CN(C)Cc2cc(=O)n3ccsc3n2)ccc1OC(F)F
COc1ccc(CNC(=O)[C@H](C)NC(=O)N2CCn3c2nc2ccccc23)cc1
O=C(Cn1nc(C(F)(F)F)c2c1CCC2)NCc1ccc(F)cc1
CC(=O)NC(CC(=O)NCCN1C(=O)S/C(=C\c2ccccc2)C1=O)c1ccccc1 (stereo unspecified)
O=C(O)CN1C(=O)/C(=C/C=C/c2ccccc2)SC1=S
COc1ccc(/C=C2/SC(=S)N(CCCC(=O)N3CCN(C)CC3)C2=O)cc1
CN1CCN(C(=O)CCN2C(=O)S/C(=C/c3ccc(Cl)cc3)C2=O)CC1
CC(/C=C1\NC(=S)NC1=O)=C\c1ccccc1
CN1CCN(C(=O)CCN2C(=O)/C(=C/c3cccc(Br)c3)SC2=S)CC1
CCC(C(=O)N1CCOCC1)n1c(C(=O)OC)cc2occc21 (stereo unspecified)
C=CCn1c(SCC(=O)NC(=O)NC2CCCC2)nnc1C1CCCCC1
Cc1nc(SCC(=O)NC(=O)NCc2ccccc2)nc(C)c1C
CN(c1cccc(NC(=O)Nc2cccc(Cl)c2)c1)S(C)(=O)=O
CC(=O)Nc1cccc(C(=O)OC(C)C(=O)Nc2ccc(S(=O)(=O)N3CCCC3)cc2)c1 (stereo unspecified)
CC(=O)Nc1cc(NC(C)=O)cc(C(=O)OC(C)C(=O)Nc2ccc(S(=O)(=O)N3CCCC3)cc2)c1 (stereo unspecified)
CC1CCC(NC(=O)CCn2ccc3cc(S(=O)(=O)N4CCCC4)ccc32)CC1 (stereo unspecified)
CC1CCCCC1NC(=O)c1ccc2c(c1)[nH]c(=O)n2C1CCCC1 (stereo unspecified)
Cc1ccc(S(=O)(=O)N2CCCCC2)cc1NC(=O)CSc1nncn1-c1ccccc1
Cc1cc(C)n2c(SCC(=O)NC3CCCCC3C)nnc2n1 (stereo unspecified)
CCCc1nc2oc3c(NCC4CCCO4)ncnc3c2c2c1COC(C)(C)C2 (stereo unspecified)
CCCN(CCC)Cc1c(C(=O)N/N=C/C(C)=C\c2ccco2)nnn1-c1nonc1N
COc1ccccc1C(=O)NC1CCN(C(=S)NCCc2ccccc2)CC1
Cc1ccc(OCC(O)Cn2c(=N)n(Cc3ccccc3)c3ccccc32)cc1 (stereo unspecified)
COc1ccc(OCC(O)Cn2c(=N)n(Cc3ccccc3)c3ccccc32)cc1 (stereo unspecified)
Cc1ccc(/C=C2\SC(=S)N(c3c(C)n(C)n(-c4ccccc4)c3=O)C2=O)cc1
Cc1ccc(S(=O)(=O)NC2=C(N3CCN(Cc4ccccc4)CC3)C(=O)c3ccccc3C2=O)cc1
